Results reported in PubChem BioAssay.
“And” between values parts separate entries of the source, which are not always exact repeats. Equal values may be shown once. A number with no mark means an inactive call. No rule for the calls is given here.

Each molecule was assayed on Aerobactin synthetase IucA (Klebsiella pneumoniae hvKP1) (assay: Biochemical IucA enzyme inhibition primary screen of the Spectrum library (AID 1346200;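 also: 100% = wells without compound and 0% = wells lacking enzyme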)). Settings: malachite green pyrophosphate, A620, at 8 µM, hits give low values.

Row | Compound | activity remaining
1 | CCCCCCCCCCCC[C@H](C(=O)O)[C@@H](C)C(=O)O | 115%
2 | OC[C@@H](O)[C@@H](O[C@@H]1O[C@H](CO)[C@@H](O)[C@H](O)[C@H]1O)[C@H](O)[C@@H](O)CO | 96.4%
3 | CCC1OC(=O)[C@H](C)C(=O)[C@H](C)[C@@H](OC2O[C@H](C)C[C@H](N(C)C)[C@H]2O)[C@](C)(OC)C[C@@H](C)C(=O)[C@H](C)[C@H]2N(CCCCn3cnc(-c4cccnc4)c3)C(=O)OC12C (some centres not stated) | 121%
4 | NC(=O)N/N=C/c1ccc([N+](=O)[O-])o1 | 94.6%
5 | CN1C2CC3C[C@H]1C(O3)C2O (some centres not stated) | 108%
6 | O=c1cc(-c2ccccc2)oc2cc(O)cc(O)c12 | 118% and 119%
7 | CC1(C)C[C@@H]2C(=O)CC[C@H]3O[C@]3(C)CC[C@H]21 | 110%
8 | OC1=Cc2c(O)cc(O)cc2OC1(O)c1ccc(O)c(O)c1 (configuration not stated) | 81.3%
9 | CC(=O)OCC(=O)[C@@]1(O)CCC2C3C[C@H](C)C4=CC(=O)C=CC4(C)C3[C@@H](O)CC21C (some centres not stated) | 93.6%
10 | CC1(C)CCC[C@@]2(C)C1[C@@H](O)C[C@]1(C)C2CC[C@@H]2[C@@]3(C)CC[C@H](C(C)(C)O)[C@@H]3CC[C@@]21C (some centres not stated) | 99.1%
11 | CC(=O)Oc1c(C)c(C)c2c(c1C)CCC(C)(CCCC(C)CCCC(C)CCCC(C)C)O2 (configuration not stated) | 96.6%
12 | CC(C)=CCc1c(O)cc2oc(C)cc(=O)c2c1O | 118%
13 | CCCCCC/C=C\CCCCCCCc1cccc(O)c1C(=O)O | 112%
14 | COc1cc(-c2coc3cc(O[C@@H]4O[C@H](CO)[C@@H](O)[C@H](O)[C@H]4O)c(OC)c(O)c3c2=O)cc(O)c1OC | 120%
15 | O=C(/C=C/c1ccccc1)c1ccc(O)cc1O | 96.4%
16 | OCC(O)C(O)C(O)CO (configuration not stated) | 112% and 92.5%
17 | C=C1CCC(OC(C)=O)/C(C)=C/C[C@@H]2[C@@H]1CC2(C)C (some centres not stated) | 103%
18 | OCCN1C[C@@H](O)[C@@H](O)C(O)C1CO (some centres not stated) | 114%
19 | CCCCc1nc(Cl)c(CO)n1Cc1ccc(-c2ccccc2-c2nn[nH]n2)cc1 | 110%

Row | Compound | activity remaining
20 | CC(=O)Nc1c(I)cc(I)c(C(=O)O)c1I | 119%
21 | CCC(C)(C)C(=O)O[C@H]1C[C@@H](C)C=C2C=C[C@H](C)[C@H](CC[C@@H]3C[C@@H](O)CC(=O)O3)[C@H]21 | 106%
22 | C[C@@H]1CC[C@]2(C(=O)O)CC[C@]3(C)C(=CCC4[C@@]5(C)CC[C@H](O)C(C)(C)C5CC[C@]43C)C2[C@H]1C (some centres not stated) | 128%
23 | CC1(C)C2C[C@@H](O)[C@]3(C)C(CC[C@@]4(C)[C@H](c5ccoc5)OC(=O)C5OC543)[C@@]2(C)C(=O)C[C@H]1O (some centres not stated) | 108%
24 | COc1cc2c(cc1OC)-c1cc3ccc(OC)c(OC)c3c[n+]1CC2 | 97.8% and 112%
25 | O=C(OOC(=O)c1ccccc1)c1ccccc1 | 113%
26 | O=C1C[C@@H](c2ccc(O)cc2)Oc2cc(O)cc(O)c21 | 95.7%
27 | COc1cccc2c1C(=O)c1c(O)c3c(c(O)c1C2=O)C[C@@](O)(C(=O)CO)C[C@@H]3OC1C[C@H](N)[C@H](O)[C@H](C)O1 (some centres not stated) | 87.4%
28 | CCOC(=O)c1c(C)cc(O)c(C=O)c1O | 97.7%
29 | CC1(C)CCCC2(C)C3C1[C@@H](O)C2(C)C[C@H]3O (some centres not stated) | 105%
30 | C=C1CCC2C(CC2(C)C)C(=O)CCC1O (configuration not stated) | 116%
31 | CC(=O)OC(C)(C)[C@@H]1Cc2cc3ccc(=O)oc3cc2O1 | 95.5%
32 | COC(=O)c1c(OC)cc2c(c1C)Oc1c(Cl)c(O)c(Cl)c(C)c1C(=O)O2 | 116%
33 | C[C@H]1[C@H](C)CC[C@]2(CO)CC[C@]3(C)C(=CCC4[C@@]5(C)CC[C@H](O)C(C)(C)C5CC[C@]43C)[C@H]12 (some centres not stated) | 117%
34 | C=C1CCC2C(CC2(C)C)C(=C)CC/C1=N/O (configuration not stated) | 105%
35 | CN1CCc2c(c3ccccc3n2Cc2ccccc2)C1 | 116%
36 | CC(C)(N=NC(C)(C)C(=N)N)C(=N)N | 105%
37 | Oc1cc(O)c2c(c1)O[C@H](c1ccc(O)c(O)c1)[C@H](O)C2 | 99.8%
